From PubChem BioAssay AID1159580 (chemical genetic matrix, 2015)
Where “and” joins values, the source holds several entries; their conditions need not be identical. Equal values may be shown once. Among all 5,500 compounds or so, about 2,000 (36%) were called active. About 18% were inconclusive and are not listed. No stated cut-off is given here; in the data, active means normalized growth mostly below about 0.91 (no sharp cut-off); inconclusive means no clear call, values can overlap the other calls; inactive means mostly above about 0.92. This is one part of the list.

Experiment: chemical genetic growth profiling, strain panel (AID 1159580);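 further: tested at 20 µM; growth read once vehicle control cultures reached saturation at 30 °C; 1 = growth at the plate median or of vehicle wells; lower values mean less growth of the strain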
Settings: growth OD

Measured: normalized growth

CSCCC(N)C(=O)NC(CC(C)C)C(=O)NC(Cc1ccccc1)C(=O)O (configuration not stated)
inactive: S. cerevisiae deletion strains, locus YAL013W, strain DEP1, hits give low values 1.01 | S. cerevisiae deletion strains, locus YBR021W, strain FUR4, hits give low values 1.02 | S. cerevisiae deletion strains, locus YBR229C, strain ROT2, hits give low values 1.01 | S. cerevisiae deletion strains, locus YCL029C, strain bik1, hits give low values 0.987 | S. cerevisiae deletion strains, locus YDL035C, strain GPR1, hits give low values 1.02 | S. cerevisiae deletion strains, locus YDL074C, strain BRE1, hits give low values 1.05 | S. cerevisiae deletion strains, locus YDL101C, strain DUN1, hits give low values 1.02 | S. cerevisiae deletion strains, locus YDL134C, strain PPH21, hits give low values 1.02 | S. cerevisiae deletion strains, locus YDL185W, strain tfp1, hits give low values 1 | S. cerevisiae deletion strains, locus YDL192W, strain arf1, hits give low values 1 | S. cerevisiae deletion strains, locus YDR101C, strain arx1, hits give low values 0.994 | S. cerevisiae deletion strains, locus YDR150W, strain NUM1, hits give low values 1.02 | S. cerevisiae deletion strains, locus YDR162C, strain NBP2, hits give low values 1.02 | S. cerevisiae deletion strains, locus YDR318W, strain mcm21, hits give low values 0.978 | S. cerevisiae deletion strains, locus YDR388W, hits give low values 0.995 | S. cerevisiae deletion strains, locus YDR502C, strain sam2, hits give low values 1.01 | S. cerevisiae deletion strains, locus YEL061C, strain CIN8, hits give low values 1.01 | S. cerevisiae deletion strains, locus YER110C, hits give low values 0.994 | S. cerevisiae deletion strains, locus YER155C, strain BEM2, hits give low values 1.01 | S. cerevisiae deletion strains, locus YER167W, strain BCK2, hits give low values 1.02 | S. cerevisiae deletion strains, locus YGL078C, strain dbp3, hits give low values 0.987 | S. cerevisiae deletion strains, locus YGL086W, strain mad1, hits give low values 0.999 | S. cerevisiae deletion strains, locus YGL248W, strain PDE1, hits give low values 1.02 | S. cerevisiae deletion strains, locus YGR078C, strain PAC10, hits give low values 1.03 | S. cerevisiae deletion strains, locus YGR135W, strain pre9, hits give low values 1 | S. cerevisiae deletion strains, locus YGR229C, strain SMI1, hits give low values 1.04 | S. cerevisiae deletion strains, locus YGR252W, strain gcn5, hits give low values 0.956 | S. cerevisiae deletion strains, locus YHR030C, strain SLT2, hits give low values 1 and 1.02 | S. cerevisiae deletion strains, locus YHR079C, strain IRE1 (second series), hits give low values 0.988 | S. cerevisiae deletion strains, locus YHR079C, strain IRE1, hits give low values 1.01 | S. cerevisiae deletion strains, locus YHR094C, strain hxt1, hits give low values 0.996 | S. cerevisiae deletion strains, locus YHR129C, strain ARP1, hits give low values 1.01 | S. cerevisiae deletion strains, locus YHR200W, strain rpn10, hits give low values 0.995 | S. cerevisiae deletion strains, locus YIL066C, strain RNR3, hits give low values 1.01 | S. cerevisiae deletion strains, locus YIL073C, strain SPO22, hits give low values 1 | S. cerevisiae deletion strains, locus YIL125W, strain kgd1, hits give low values 1 | S. cerevisiae deletion strains, locus YIR030C, strain dcg1, hits give low values 0.998 | S. cerevisiae deletion strains, locus YJL095W, strain BCK1, hits give low values 1.04 and 0.991 | S. cerevisiae deletion strains, locus YJL134W, strain LCB3, hits give low values 1.01 | S. cerevisiae deletion strains, locus YJL168C, strain set2, hits give low values 0.998 | S. cerevisiae deletion strains, locus YJL187C, strain SWE1 (second series), hits give low values 1.02 | S. cerevisiae deletion strains, locus YJR043C, strain POL32, hits give low values 1 | S. cerevisiae deletion strains, locus YJR066W, strain TOR1, hits give low values 0.934 | S. cerevisiae deletion strains, locus YJR075W, strain HOC1, hits give low values 1.02 | S. cerevisiae deletion strains, locus YKL009W, strain mrt4, hits give low values 0.993 | S. cerevisiae deletion strains, locus YKL068W, hits give low values 0.987 | S. cerevisiae deletion strains, locus YKL085W, strain MDH1 (second series), hits give low values 1 | S. cerevisiae deletion strains, locus YKL085W, strain MDH1, hits give low values 1 | S. cerevisiae deletion strains, locus YKL190W, strain CNB1, hits give low values 1.01 | S. cerevisiae deletion strains, locus YKR001C, strain vps1, hits give low values 0.995 | S. cerevisiae deletion strains, locus YLR039C, strain RIC1, hits give low values 1.07 | S. cerevisiae deletion strains, locus YLR058C, strain SHM2, hits give low values 1.01 | S. cerevisiae deletion strains, locus YLR102C, strain apc9, hits give low values 0.994 | S. cerevisiae deletion strains, locus YLR113W, strain HOG1, hits give low values 0.988 | S. cerevisiae deletion strains, locus YLR262C, strain YPT6, hits give low values 1.04 | S. cerevisiae deletion strains, locus YLR268W, strain sec22, hits give low values 1.01 | S. cerevisiae deletion strains, locus YLR330W, strain CHS5, hits give low values 1.01 | S. cerevisiae deletion strains, locus YLR342W, strain FKS1 (second series), hits give low values 1.01 | S. cerevisiae deletion strains, locus YLR371W, strain rom2, hits give low values 1 | S. cerevisiae deletion strains, locus YLR418C, strain cdc73, hits give low values 1 | S. cerevisiae deletion strains, locus YML016C, strain PPZ1, hits give low values 1.01 | S. cerevisiae deletion strains, locus YML032C, strain rad52, hits give low values 0.989 | S. cerevisiae deletion strains, locus YML124C, strain tub3, hits give low values 0.995 | S. cerevisiae deletion strains, locus YMR078C, strain ctf18, hits give low values 0.987 | S. cerevisiae deletion strains, locus YMR223W, strain ubp8, hits give low values 0.995 | S. cerevisiae deletion strains, locus YMR263W, strain SAP30, hits give low values 1.03 | S. cerevisiae deletion strains, locus YMR307W, strain GAS1, hits give low values 0.996 | S. cerevisiae deletion strains, locus YNL067W, strain RPL9B, hits give low values 1.03 | S. cerevisiae deletion strains, locus YNL128W, strain TEP1, hits give low values 1.03 | S. cerevisiae deletion strains, locus YNL153C, strain GIM3, hits give low values 1.02 | S. cerevisiae deletion strains, locus YNL183C, strain NPR1, hits give low values 0.928 | S. cerevisiae deletion strains, locus YNL233W, strain BNI4, hits give low values 1.02 | S. cerevisiae deletion strains, locus YNL250W, strain rad50, hits give low values 1 | S. cerevisiae deletion strains, locus YNL271C, strain bni1, hits give low values 0.994 | S. cerevisiae deletion strains, locus YNL298W, strain CLA4, hits give low values 1 | S. cerevisiae deletion strains, locus YNL307C, strain MCK1, hits give low values 0.98 | S. cerevisiae deletion strains, locus YNL322C, strain KRE1, hits give low values 1.01 | S. cerevisiae deletion strains, locus YNR052C, strain pop2, hits give low values 0.996 | S. cerevisiae deletion strains, locus YOL006C, strain TOP1, hits give low values 1.11 | S. cerevisiae deletion strains, locus YOL012C, strain htz1 0.734 | S. cerevisiae deletion strains, locus YOL147C, strain pex11, hits give low values 0.996 | S. cerevisiae deletion strains, locus YOR061W, strain CKA2, hits give low values 1.02 | S. cerevisiae deletion strains, locus YOR069W, strain VPS5, hits give low values 1.01 | S. cerevisiae deletion strains, locus YOR136W, strain idh2, hits give low values 0.989 | S. cerevisiae deletion strains, locus YOR144C, strain elg1, hits give low values 0.998 | S. cerevisiae deletion strains, locus YOR184W, strain ser1, hits give low values 0.989 | S. cerevisiae deletion strains, locus YOR231W, strain MKK1, hits give low values 1 | S. cerevisiae deletion strains, locus YOR316C, strain cot1, hits give low values 0.998 | S. cerevisiae deletion strains, locus YPL055C, strain LGE1, hits give low values 1.06 | S. cerevisiae deletion strains, locus YPL241C, strain CIN2, hits give low values 1.01 | S. cerevisiae deletion strains, locus YPL256C, strain CLN2, hits give low values 1.01 | S. cerevisiae deletion strains, locus YPR119W, strain clb2, hits give low values 0.985 | S. cerevisiae deletion strains, locus YPR141C, strain kar3, hits give low values 0.993 | S. cerevisiae deletion strains, locus YPR163C, strain tif3, hits give low values 0.989 | S. cerevisiae deletion strains, locus YPR167C, strain met16, hits give low values 0.993 | S. cerevisiae deletion strains, strain wtn01, hits give low values 1.01 | S. cerevisiae strains, strain wild type, hits give low values 1.01
